Active and inactive are the calls of the source.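 How the source made its calls, unless noted: active means inhibition over a set limit, the all-compound mean plus 3 SD, in both replicate runs; inconclusive means over that limit in just one replicate run; inactive means at or under that limit in both runs.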

One assay in a line: RAM pathway blockade in budding yeast – dse1pr::URA3 reporter, 5-FOA selection, pilot screen (AID 869).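 Further: 0% = DMSO wells with no growth and 100% = 10 µM 1-NA-PP1 with full growth; RAM network block rescues cells from 5-FOA so hits raise OD615 growth.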 Conditions: S. cerevisiae dse1pr::URA3 5-FOA growth, OD615, 2 d; at 10 µM; hits give high values; strain carries analog-sensitive mutant Cbk1 kinase.
Regarding `N#Cc1c2n(c3c(=O)n(Cc4ccc(Cl)cc4)cnc13)CCCC2`, the inhibition (as a rule, the change of the read-out against control, counted positive when it falls) was 0.755% (inactive).
Same read-out and setting: to `COc1cccc(-n2c(Cc3cc(=O)[nH]c(=O)[nH]3)nnc2SCC(=O)N2CCCCCC2)c1` belongs -0.735% (inactive); to `CCOC(=O)CN1CC23C=CC(O2)C(C(=O)NC2CCCCCC2)C3C1=O` (stereo not drawn), 1.36% (inactive).
On to `Cc1ccc(C(=O)COC(=O)c2cnccn2)cc1`, for which the inhibition is 2.19% (inactive).
Same read-out and setting: the value for `Cc1cc(C)n(-c2nc(C)nc(NCc3ccccc3)n2)n1` was 0.215% (inactive); that for `CC(CCc1ccccc1)NC(=O)C1CCN(C(=O)c2sccc2-n2cccc2)CC1` (stereo not drawn) was 1.75% (inactive); that for `Cc1onc(-c2ccccc2Cl)c1C(=O)N1CCCCC1C(=O)O` (stereo not drawn) was 0.055% (inactive).
On to `O=C(c1ccc(=O)[nH]c1)N(Cc1ccco1)C1(C(=O)NC2CCCCC2)CCCCC1`, for which the inhibition was 0.61% (inactive).
Same read-out and setting: to `CCCS(=O)(=O)c1nc(S(=O)(=O)c2ccc(C)cc2)c(N2CCCC2)s1` belongs 4.48% (inactive); to `CCOC(=O)N1CCC(N2C(=O)c3ccccc3C2=O)CC1`, 1.98% (inactive).
In the case of `O=c1oc(-c2cc3ccccc3o2)nc2sc3c(c12)CCCC3`, the inhibition is 2.1% (inactive).
Still for that read-out and setting: to `O=C(NC1CCN(Cc2ccccc2)CC1)C1CCN(c2nnc(-n3cccc3)s2)CC1` belongs 0.53% (inactive).
The same measure, in the same setting: the value for `Cn1nc(-c2ccc(Cl)cc2)c2cc(C(=O)NCCCN3CCOCC3)sc21` was -0.235% (inactive); that for `CC(C)N(Cc1nc(-c2ccccc2)no1)C(=O)Cc1ccccc1` was -0.4% (inactive).
Still for that read-out and setting: to `COc1ccc(CC2CCOC2=O)cc1` (stereo not drawn) belongs 1.93% (inactive).
On to `CCOc1cccc(=O)c2c(C)n(Cc3ccco3)c(C)c12`, for which the inhibition was 0.975% (inactive).
The same measure, in the same setting: the value for `COc1ccccc1NC(=O)c1ccc(S(=O)(=O)N(C)C)cc1` was 2.33% (inactive).
On the same count and under the same terms, to `Cc1noc(NS(=O)(=O)c2ccc(NC(=O)CSc3nc4c(cc3C#N)CCCC4)cc2)c1C` belongs 2.52% (inactive); to `CCOc1ccc(N2C(=O)c3ccccc3C2O)cc1` (stereo not drawn), -0.05% (inactive).
As to `COc1ccc(N2CCN(c3cc(=O)n(Cc4ccc(F)cc4)c(=O)[nH]3)CC2)cc1`, the inhibition was 0.215% (inactive).
The same measure, in the same setting: to `COc1ccc2nc(NC(=O)c3ccc4ncsc4c3)sc2c1` belongs 3.54% (inactive).
With `CC(C)Oc1ccc(N2CC(C(=O)Nc3ccc4c(c3)OCO4)CC2=O)cc1` (stereo not drawn), the inhibition is 2.58% (inactive).
The same measure, in the same setting: to `N#Cc1nc(-c2ccccc2F)oc1NCc1ccccc1` belongs 1.98% (inactive); to `O=C(CN1CCN(CC(=O)Nc2ccccn2)CC1)Nc1ccccn1`, 0.705% (inactive).
For the molecule `O=C(c1ccccc1)N1CCN(c2ccc(NCc3ccc4c(c3)OCO4)cc2)CC1`, the inhibition was 1.77% (inactive).
The same measure, in the same setting: the value for `Brc1ccccc1Cn1c(-c2cncs2)nc2ccccc21` was 0.68% (inactive); that for `Cc1csc2nc(CNS(=O)(=O)c3ccc(-c4ccccc4)cc3)cn12` was 0.94% (inactive); that for `Cc1c(Br)cc(C(=O)N2CCCC2)c(C)c1C` was 0.205% (inactive).
Same read-out and setting: the value for `CSc1ccc(S(=O)(=O)N2CCN(Cc3ccc4c(c3)OCO4)CC2)cc1` was 0.865% (inactive).
On the same count and under the same terms, to `O=C(NCC(c1cccnc1)N1CCN(c2ccccc2F)CC1)c1ccccc1` (stereo not drawn) belongs 1.75% (inactive).
As to `CCCS(=O)(=O)NCCc1cc2ccc(OC)cc2[nH]c1=O`, the inhibition is 2.56% (inactive).
On the same count and under the same terms, to `COc1ccc(NC(=O)NCCCN2CCCC2=O)cc1` belongs 0.945% (inactive); to `CCCOCCOC(=O)C1=C(C)NC(=O)NC1c1cc(Cl)c(O)c(OC)c1` (stereo not drawn), 0.265% (inactive).
Take `CCN(CC)CCCNC(=O)c1cc2c(-c3ccc(Cl)cc3)nn(C)c2s1`: the inhibition is -0.18% (inactive).
On the same count and under the same terms, to `O=C(Nc1ccc(OC(F)(F)F)cc1)c1cnc2n(c1=O)CCS2` belongs 3.13% (inactive).
On the same count and under the same terms, the value for `Cc1cc(C)c2c(=O)[nH]c(SCC(=O)N3CCCCC3)nc2n1` was 0.535% (inactive); that for `CCCCN(CC)CCNC(=O)c1cc2c(=O)n(C)c3ccccc3c2n1C` was 0.8% (inactive); that for `Cc1noc(C(=O)N2CCN(c3ccc(F)cc3)CC2)c1Cl` was 2.11% (inactive).
As for `CCOC(=O)c1ccc(N2C(=O)c3n[nH]c(C)c3C2c2ccccn2)cc1` (stereo not drawn), the inhibition is 0.195% (inactive).

A further assay in a line: RAM signaling pathway blockade in yeast – S. cerevisiae, Pdr1DBD-CYC8 efflux-inhibited sensitized strain, primary screen (AID 1298;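 active means RAM network inhibition above 8.4% in each of two replicates, 3 SD over the compound average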;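 further: 0% = DMSO untreated cells without growth and 100% = 10 µM 1-NA-PP1 full growth; higher means more yeast growth rescued from 5-FOA killing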). Conditions: S. cerevisiae cbk1-as DSE1-URA3 strain, 5-FOA growth OD615, 2 d; at 50 µM; hits give high values.
Regarding `N#Cc1c2n(c3c(=O)n(Cc4ccc(Cl)cc4)cnc13)CCCC2`, the RAM network inhibition was 4.22% (inactive).
On the same count and under the same terms, to `COc1cccc(-n2c(Cc3cc(=O)[nH]c(=O)[nH]3)nnc2SCC(=O)N2CCCCCC2)c1` belongs 7.07% (inactive); to `CCOC(=O)CN1CC23C=CC(O2)C(C(=O)NC2CCCCCC2)C3C1=O` (stereo not drawn), 0.37% (inactive); to `Cc1ccc(C(=O)COC(=O)c2cnccn2)cc1`, 1.61% (inactive).
Same read-out and setting: the value for `Cc1cc(C)n(-c2nc(C)nc(NCc3ccccc3)n2)n1` was 0.98% (inactive); that for `CC(CCc1ccccc1)NC(=O)C1CCN(C(=O)c2sccc2-n2cccc2)CC1` (stereo not drawn) was 2.14% (inactive).
On the same count and under the same terms, to `Cc1onc(-c2ccccc2Cl)c1C(=O)N1CCCCC1C(=O)O` (stereo not drawn) belongs 4.06% (inactive); to `O=C(c1ccc(=O)[nH]c1)N(Cc1ccco1)C1(C(=O)NC2CCCCC2)CCCCC1`, 1.87% (inactive).
On to `CCCS(=O)(=O)c1nc(S(=O)(=O)c2ccc(C)cc2)c(N2CCCC2)s1`, for which the RAM network inhibition was 10.2% (inactive).
Still for that read-out and setting: the value for `CCOC(=O)N1CCC(N2C(=O)c3ccccc3C2=O)CC1` was -0.31% (inactive).
Consider `O=c1oc(-c2cc3ccccc3o2)nc2sc3c(c12)CCCC3`, for which the RAM network inhibition is 4.52% (inactive).
Same read-out and setting: to `O=C(NC1CCN(Cc2ccccc2)CC1)C1CCN(c2nnc(-n3cccc3)s2)CC1` belongs 2.35% (inactive); to `Cn1nc(-c2ccc(Cl)cc2)c2cc(C(=O)NCCCN3CCOCC3)sc21`, -0.16% (inactive); to `CC(C)N(Cc1nc(-c2ccccc2)no1)C(=O)Cc1ccccc1`, 2.86% (inactive).
Turning to `COc1ccc(CC2CCOC2=O)cc1` (stereo not drawn), the RAM network inhibition was -0.09% (inactive).
On the same count and under the same terms, the value for `CCOc1cccc(=O)c2c(C)n(Cc3ccco3)c(C)c12` was -0.46% (inactive); that for `COc1ccccc1NC(=O)c1ccc(S(=O)(=O)N(C)C)cc1` was -1.21% (inactive).
Same read-out and setting: to `Cc1noc(NS(=O)(=O)c2ccc(NC(=O)CSc3nc4c(cc3C#N)CCCC4)cc2)c1C` belongs 2.9% (inactive); to `CCOc1ccc(N2C(=O)c3ccccc3C2O)cc1` (stereo not drawn), 2.58% (inactive); to `COc1ccc(N2CCN(c3cc(=O)n(Cc4ccc(F)cc4)c(=O)[nH]3)CC2)cc1`, 9.17% (inactive).
Still for that read-out and setting: to `COc1ccc2nc(NC(=O)c3ccc4ncsc4c3)sc2c1` belongs 8.79% (inactive); to `CC(C)Oc1ccc(N2CC(C(=O)Nc3ccc4c(c3)OCO4)CC2=O)cc1` (stereo not drawn), 4.96% (inactive).
`N#Cc1nc(-c2ccccc2F)oc1NCc1ccccc1`: the RAM network inhibition is 3.96% (inactive).
Still for that read-out and setting: the value for `O=C(CN1CCN(CC(=O)Nc2ccccn2)CC1)Nc1ccccn1` was 6.03% (inactive); that for `O=C(c1ccccc1)N1CCN(c2ccc(NCc3ccc4c(c3)OCO4)cc2)CC1` was 6.1% (inactive); that for `Brc1ccccc1Cn1c(-c2cncs2)nc2ccccc21` was 3.2% (inactive).
On the same count and under the same terms, to `Cc1csc2nc(CNS(=O)(=O)c3ccc(-c4ccccc4)cc3)cn12` belongs 4.87% (inactive); to `Cc1c(Br)cc(C(=O)N2CCCC2)c(C)c1C`, 3.08% (inactive); to `CSc1ccc(S(=O)(=O)N2CCN(Cc3ccc4c(c3)OCO4)CC2)cc1`, 6.37% (inactive).
Same read-out and setting: the value for `O=C(NCC(c1cccnc1)N1CCN(c2ccccc2F)CC1)c1ccccc1` (stereo not drawn) was 1.21% (inactive).
In the case of `CCCS(=O)(=O)NCCc1cc2ccc(OC)cc2[nH]c1=O`, the RAM network inhibition was 2.19% (inactive).
Still for that read-out and setting: to `COc1ccc(NC(=O)NCCCN2CCCC2=O)cc1` belongs -0.16% (inactive); to `CCCOCCOC(=O)C1=C(C)NC(=O)NC1c1cc(Cl)c(O)c(OC)c1` (stereo not drawn), -1.04% (inactive); to `CCN(CC)CCCNC(=O)c1cc2c(-c3ccc(Cl)cc3)nn(C)c2s1`, -0.36% (inactive).
Take `O=C(Nc1ccc(OC(F)(F)F)cc1)c1cnc2n(c1=O)CCS2`: the RAM network inhibition is 4.63% (inactive).
On the same count and under the same terms, the value for `Cc1cc(C)c2c(=O)[nH]c(SCC(=O)N3CCCCC3)nc2n1` was 2.3% (inactive); that for `CCCCN(CC)CCNC(=O)c1cc2c(=O)n(C)c3ccccc3c2n1C` was 0.41% (inactive); that for `Cc1noc(C(=O)N2CCN(c3ccc(F)cc3)CC2)c1Cl` was 9.11% (inactive).
For the molecule `CCOC(=O)c1ccc(N2C(=O)c3n[nH]c(C)c3C2c2ccccn2)cc1` (stereo not drawn), the RAM network inhibition was 3.09% (inactive).

These data come from PubChem BioAssay.
